# Assay results: PubChem BioAssay (EPA / NIEHS)
# Active and inactive are the calls of the source. Rule for the calls: active = hit-call score of the fitted dose curve at least 0.9, where 1 is the maximum; inactive = score below 0.9.
# Read-out: Macrophage colony-stimulating factor (MCSF), CSF1 (gene 1435)
# Test: BSK_LPS_MCSF: BioMAP Diversity Plus: LPS Assay for Macrophage colony-stimulating factor (MCSF) Biomarker Activity (AID 2283083)
# Settings: primary human HUVEC with PBMC; actives raise or lower the signal
# Outline: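 Bidirectional fitting against DMSO was applied to M-CSF levels read by ELISA at 24 h post-dose. The system pairs human umbilical vein endothelium with peripheral blood mononuclear cells; parallel SRB staining tracked cytotoxicity.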
SMILES,outcome,AC50
O=C(O)Cc1cc(I)c(Oc2ccc(O)c(I)c2)c(I)c1,inactive,
Cc1cccc2ccccc12,inactive,
O=c1c(-c2ccc(O)cc2)coc2cc(O)cc(O)c12,,14.8 µM (active)
CC/C(=C(/CC)c1ccc(O)cc1)c1ccc(O)cc1,,15.2 µM (active)
Cc1cc(F)ccc1-c1cc(N2CC[C@@H](O)[C@H]2CO)ncc1N(C)C(=O)C(C)(C)c1cc(C(F)(F)F)cc(C(F)(F)F)c1,,10.8 µM (active)
O=C1O[C@H]([C@@H](O)CO)C(O)=C1O,inactive,
CO[C@H]1/C=C/O[C@@]2(C)Oc3c(C)c(O)c4c(O)c(c(/C=N/N5CCN(C)CC5)c(O)c4c3C2=O)NC(=O)/C(C)=C\C=C\[C@H](C)[C@H](O)[C@@H](C)[C@@H](O)[C@@H](C)[C@H](OC(C)=O)[C@@H]1C,inactive,
C[C@]12CC[C@@H]3c4ccc(O)cc4CC[C@H]3[C@@H]1CCC2=O,inactive,
Oc1ccc2ccccc2c1,inactive,
c1ccc(C[n+]2cccc3ccccc32)cc1,inactive,
CCCCCCCCCCCO,inactive,
O=C(Nc1ccc(Cl)cc1)Nc1ccc(Cl)c(Cl)c1,,11.8 µM (active)
CCCCCCCCOC(=O)c1cc(O)c(O)c(O)c1,,31.9 µM (active)
CN1C(=O)N(c2ccccc2Br)Cc2cnc(Nc3ccc4c(c3)OCC(CO)O4)nc21 (stereo unspecified),,9.88 µM (active)
Cc1occc1C(=O)Nc1ccc(C(=O)N2CCC(F)(F)/C(=C\C(=O)N3CCC(N4CCCCC4)CC3)c3ccccc32)cc1,inactive,
Cc1oc2c(NC(=O)c3c(Cl)cccc3Cl)cccc2c1C(C)(C)O,inactive,
